From PubChem BioAssay
An excerpt weighted towards active compounds, which were near 2.2% of everything screened.
CCT modulator = High-Throughput Screening for Modulators of Cytosolic Chaperonin Activity; activity change, % (test concentration not listed), hits read low; AID 651819, 2012; purified chaperonin ATPase assay, HTRF ADP detection, 30 min; hit rate 0.3% among 360,000; in the data active means activity change below about -30%; further: on the % scale 0 is the no-effect control and ±100 the full control effect
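TRiC at 40 or 20 nM final (batch-dependent) in 30 mM Tris pH 7.4, 100 mM KCl, 5 mM MgCl2, 1 mM DTT, with compound at single 76 uM and 10 uM ATP, 30 min at 37 deg C. ADP detected by HTRF Transcreener, 665/615 ratio.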
GLP-1R agonist = qHTS of GLP-1 Receptor Agonists. HEK293 GLP-1R CRE-luciferase, luminescence, 4-6 h; cells express a hypersensitive GLP-1R form. Potency, µM (titrated, usually from 45.6 µM), for inactives: top-dose activation, actives largely listed as activators. Glucagon-like peptide 1 receptor (Homo sapiens), P43220. hit rate 0.007% among 380,000; further: potency means the concentration at half of the fitted maximal effect; % of control where 0% means no effect
Target sequence (P43220 whole entry, looked up): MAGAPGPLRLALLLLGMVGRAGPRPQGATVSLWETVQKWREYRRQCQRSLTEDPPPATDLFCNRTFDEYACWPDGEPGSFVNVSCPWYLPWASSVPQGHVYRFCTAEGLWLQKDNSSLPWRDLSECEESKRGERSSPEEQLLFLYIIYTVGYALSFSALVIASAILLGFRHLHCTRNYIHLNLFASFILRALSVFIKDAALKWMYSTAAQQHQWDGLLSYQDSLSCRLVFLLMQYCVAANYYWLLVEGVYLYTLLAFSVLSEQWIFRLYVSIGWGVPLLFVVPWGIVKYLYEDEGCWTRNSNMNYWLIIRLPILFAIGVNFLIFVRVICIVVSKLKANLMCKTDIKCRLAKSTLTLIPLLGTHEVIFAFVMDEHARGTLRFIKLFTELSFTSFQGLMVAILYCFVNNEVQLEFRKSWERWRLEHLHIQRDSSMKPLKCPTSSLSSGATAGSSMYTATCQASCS
GLP1R cytotox = qHTS of GLP-1 Receptor Inverse Agonists: Cytotox Screen. HEK293 cAMP-luciferase reporter cells, luminescence, 24 h. Potency, µM (titrated, usually from 38.3 µM), for inactives: top-dose activity change, negative = inhibition, actives largely listed as inhibitors. hit rate 0.13% among 410,000. AID 624418, 2012;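 further: loss of luciferase light is scored as toxicity; potency means the concentration at half of the fitted maximal effect; on the % scale 0 is the no-effect control and ±100 the full control effect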
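MLSMR compounds, 24 hr on cells at 37 deg C/5% CO2; luminescence after luciferase reagent (12 min RT). Inhibition counted as the undesired cytotoxic outcome.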
uPA surface inh = qHTS for Inhibitors of Cell Surface uPA Generation; Potency, µM (titrated, usually from 38.3 µM), without a hit: at the top dose activity change, negative = inhibition, hits mostly inhibitors; hit rate 0.31% among 330,000; cell surface uPA generation assay, qHTS; active means well fitted inhibition curve with a large enough effect; inconclusive means small, poorly fitted or top-dose-only effect; inactive means no such curve, though single readings can be large or run the other way; tested in mouse RAW 264.7 cells; further: potency means the concentration at half of the fitted maximal effect; on the % scale 0 is the no-effect control and ±100 the full control effect; nearly all actives have a fitted effect of over 55% in size
MmCpn inh = Inhibitors of TCP-1 ring complex (TRiC) of Methanococcus maripaludis (MmCpn): qHTS; purified Mm-Cpn ATPase, ADP Transcreener TR-FRET; Potency, µM (series often up to 76.9 µM), for inactives: at the top dose activity, negative = inhibition, most hits filed as inhibitors; hit rate 0.031% among 330,000; AID 504842, 2011; further: potency means the concentration at half of the fitted maximal effect; on the % scale 0 is the no-effect control and ±100 the full control effect; nearly all actives have a fitted effect of over 80% in size
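Compound-treated chaperonin, 25 nM final, turns over 10 uM ATP at 37°C for 30 min following a 10 min preincubation; ADP generated competes with ADP-d2 for Eu-cryptate antibody, lowering FRET.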
GLP-1R inv ag = qHTS of GLP-1 Receptor Inverse Agonists (Inhibition Mode) | HEK293 GLP-1R CRE-luciferase, luminescence, 24 h; GLP-1R form is constitutively active | hit rate 1.6% among 410,000 | Glucagon-like peptide 1 receptor (Homo sapiens), P43220 | Potency, µM (highest dose often 38.3 µM), without a hit: top-dose activity change, negative = inhibition, hits mostly inhibitors; further: potency means the concentration at half of the fitted maximal effect; on the % scale 0 is the no-effect control and ±100 the full control effect; nearly all actives have a fitted effect of over 55% in size
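Inverse agonism was detected as reduced cAMP-driven luciferase luminescence after 24 h compound treatment. The cells were HEK293 clones expressing constitutively active human GLP-1R with the reporter. Reporter-only and GPR119 cell lines served as counterscreen controls.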
The depositor's hits bear a star; ? = inconclusive; . = no result shown; [ ] = remark or other dose. Unless noted, the call rests on the fitted dose curve; in most records, active means well fitted curve in the direction sought with a large enough effect; inconclusive means small, poorly fitted or top-dose-only effect, or another doubt; inactive means no such curve, though single readings can be large; an effect the other way counts as inactive or inconclusive.

SMILES	CCT modulator	GLP-1R agonist	GLP1R cytotox	uPA surface inh	MmCpn inh	GLP-1R inv ag
COc1ccccc1CN(C)CC(=O)Nc1cccc(S(=O)(=O)N2CCCC2)c1	-1.4	-2.5%	-18.7%	-4.8%	-1.0%	?
Cc1ccc(-n2cccn2)c(CN2CCCC(C(=O)c3sccc3C)C2)c1 (stereo not drawn)	-1.1	4.0%	11.2µM*	-25.2%	0.0%	?
COc1cc(NC(=O)CN(C)S(=O)(=O)c2ccc3[nH]c4c(c3c2)CCCC4)cc(OC)c1OC	.	.	-11.1%	.	.	?
N#CNC(=Nc1cccc(F)c1)SCc1ccccc1F	-0.4	8.4%	-29.5%	12.6µM*	-8.4%	-23.8%
Cc1onc(-c2ccccc2Cl)c1C(=O)O/N=C(\N)c1cccc([N+](=O)[O-])c1	-0.3	24.2%	-17.8%	.	.	?
O=C(c1ccc2c(=O)n3c(nc2c1)CCCCC3)N1CCCCC1	-1.0	5.8%	-0.5%	0.7%	1.5%	-1.3%
CN(CC(=O)Nc1ccc(F)c(F)c1)S(=O)(=O)c1cccs1	-39.9*	14.4%	-1.9%	1.9%	0.9%	-8.9%
Cn1nnnc1SCC(=O)c1cccs1	1.8	-2.5%	3.7%	4.1%	1.4%	1.1%
Cc1cc(OCC(O)CN2CCc3ccccc3C2)ccc1Cl (stereo not drawn)	1.2	-5.7%	-30.6%	4.3%	1.2%	7.08µM*
COc1cccc(CN(C)CC(=O)Nc2cc(S(=O)(=O)N3CCCC3)ccc2Cl)c1OC	0.4	0.2%	3.5%	-4.7%	-0.6%	7.94µM*
Cc1cccc(C2c3[nH]c4ccccc4c3CCN2C(=O)Cc2nc(-c3ccccc3)n[nH]2)n1 (stereo not drawn)	-2.9	17.3%	-26.0%	-0.7%	-0.7%	11.2µM*
CCCCN1CC(COCc2ccccc2)Oc2cccc(Oc3ccc(F)cc3)c2S1(=O)=O (stereo not drawn)	-0.9	6.7%	-6.8%	6.4%	.	3.55µM*
COc1cc(Cl)c(NS(=O)(=O)c2ccc(-c3coc(C)n3)cc2)c(OC)c1	.	-7.7%	-1.4%	.	.	?
CSc1cccc(NS(=O)(=O)c2ccc(-c3coc(C)n3)cc2)c1	0.0	0.3%	0.2%	-7.1%	0.5%	8.91µM*
Cc1cc(C(=O)COC(=O)c2cccnc2Cl)c(C)n1C	-2.9	-6.2%	1.2%	8.91µM*	-9.1%	7.08µM*
CCOc1ccc(NC(=O)c2ccc(F)c(S(=O)(=O)N(Cc3ccc(C(=O)OC)cc3)Cc3ccc(OC)c(OC)c3)c2)cc1	.	.	-14.3%	.	.	-12.5%
COc1cccc(/C=C2\SC(=S)N(CCCC(=O)N3CCCCC3)C2=O)c1	0.7	-4.5%	5.4%	?	0.7%	?
CCN1/C(=C/c2ccc3ccccc3[n+]2CCCS(=O)(=O)[O-])C=Cc2cc(C)ccc21	0.9	-1.0%	?	-5.6%	-3.2%	?
CC(C)CC(COCc1cccc(Cl)c1)N1CCN(C(=O)c2ccc(C(F)(F)F)cc2)CCC1=O (stereo not drawn)	-5.9	-2.3%	-13.0%	-7.5%	-0.4%	10µM*
COc1ccc(OC)c2sc(NC(=O)c3ccc(S(=O)(=O)N4CCCC4)cc3)nc12	.	-1.6%	-6.3%	.	.	11.6%
Cc1cccc(CN2CCC(C(=O)Nc3cccc(-c4cccc(F)c4)c3)CC2)n1	1.8	7.2%	?	-21.3%	1.8%	10µM*
COc1ccc(NC(=O)C2(C)CCN2C(=O)C(C)C)cc1F (stereo not drawn)	-35.6*	-4.1%	2.0%	.	.	-19.2%
CC(Oc1ccccc1)C(=O)N1CCN=C1SCc1ccccc1 (stereo not drawn)	-41.6*	-17.4%	18.1%	-3.1%	?	?
C[C@]12O[C@H](C[C@]1(O)CO)n1c3ccccc3c3c4c(c5c6ccccc6n2c5c31)CNC4=O	.	-11.3%	.	.	.	.
CN(C)CCCN(C(=O)c1ccc(S(=O)(=O)N2CCCCCC2)cc1)c1nc2cc3c(cc2s1)OCO3	-0.8	4.7%	-25.5%	.	.	10µM*
SMILES	CCT modulator	GLP-1R agonist	GLP1R cytotox	uPA surface inh	MmCpn inh	GLP-1R inv ag
CCOc1ccc(C(=O)Nc2nnc(S(=O)(=O)N(CC)c3ccccc3C)s2)cc1	.	.	-20.9%	.	.	?
CSCC[C@H](NC(=O)[C@@H](Cc1ccc(O[S+](=O)([O-])O)cc1)NC(=O)[C@H](N)CC(=O)O)C(=O)NCC(=O)N[C@@H](Cc1c[nH]c2ccccc12)C(=O)N[C@H](CCSC)C(=O)N[C@H](CC(=O)O)C(=O)N[C@@H](Cc1ccccc1)C(N)=O	.	-0.1%	.	.	.	.
O=C(CCCOc1ccc(Cl)cc1Cl)N/N=C/c1ccccc1O	2.9	-3.9%	?	-9.2%	2.5%	4.47µM*
Clc1ccc(CSc2nc3ccncc3[nH]2)cc1	-0.2	0.0%	-2.5%	0.447µM*	-4.1%	?
COc1ccc(C(=O)c2cn(CC(=O)Nc3ccc4c(c3)OCO4)c3ccc(OC)cc3c2=O)cc1	.	.	-5.2%	.	.	2.3%
CCOC(=O)c1ccccc1NC(=O)CN1C(=O)CC(c2ccccc2)Sc2ccccc21 (stereo not drawn)	.	16.6%	2.7%	.	.	10µM*
O=C(CCc1ccc(S(=O)(=O)NC2CCCCC2)cc1)N(Cc1ccccc1)Cc1ccccc1	-1.3	-3.6%	-0.7%	-6.1%	-0.9%	8.91µM*
N#Cc1c(N2CCN(c3ccc(F)cc3)CC2)nc(N)c2c(N)nc3c(c12)CC(=O)N3C1CC1	0.5	0.4%	-13.7%	0.9%	-1.6%	2.2%
O=[N+]([O-])c1nn(-c2ccc(Cl)cc2)n(O)c1=NCc1ccncc1	-2.4	1.1%	-13.4%	12.6µM*	0.5%	14.7%
CCCCN1/C(=C/c2ccc3ccccc3[n+]2CC)Sc2ccccc21	-1.5	-1.3%	?	-16.1%	-9.0%	10.4%
O=C(Nc1ccc(NC(=O)c2sc3ccccc3c2Cl)cc1Cl)c1ccco1	-33.5*	2.7%	-10.5%	-1.6%	-0.4%	19.5%
O=C(CCc1ccccc1)Nc1cccc(S(=O)(=O)N2CCOCC2)c1	-35.5*	-5.2%	4.4%	-29.6%	0.2%	13.6%
Cc1ccc(NC(=O)COC(=O)c2ccc(NC(=O)CC#N)cc2)cc1S(=O)(=O)N1CCOCC1	-1.0	13.4%	6.0%	0.2%	31.6µM*	4.8%
Cc1ccc2cc(/C=N/NC(=O)c3ccc(F)cc3)c(Cl)nc2c1	-10.1	-10.6%	1.0%[0.307 µM]	0.8%	-0.4%	4.8%[0.307 µM]
Cn1ccc2cc(-c3ccc4ncnc(NCc5cccc(F)c5)c4c3)ccc21	.	.	.	.	-25.6%	.
NC(N)=NCCCC(N)C(=O)O (stereo not drawn)	.	-3.8%	.	.	.	.
